About 750 (0.34%) of roughly 220,000 compounds were called active. For the sample, actives were picked, then their nearest neighbours and some compounds at random. A number with no mark means an inactive call. Cut-off read from the data, not from the text of the source: active = response below about 60% or above about 140%; inactive = in between.
Biological target: Guanine nucleotide-binding protein G(o) subunit alpha (Homo sapiens) (UniProt P09471)
Test: RGS8-Galphao binding modulators, primary screen, biochemical, multiplexed bead flow cytometry (AID 1423);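 note: Galphao activated as the GDP aluminium fluoride complex binding bead-coupled RGS8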
Details: at 10 µM, actives lie on both sides

Chain of Guanine nucleotide-binding protein G(o) subunit alpha (Homo sapiens) (P09471 whole entry, looked up): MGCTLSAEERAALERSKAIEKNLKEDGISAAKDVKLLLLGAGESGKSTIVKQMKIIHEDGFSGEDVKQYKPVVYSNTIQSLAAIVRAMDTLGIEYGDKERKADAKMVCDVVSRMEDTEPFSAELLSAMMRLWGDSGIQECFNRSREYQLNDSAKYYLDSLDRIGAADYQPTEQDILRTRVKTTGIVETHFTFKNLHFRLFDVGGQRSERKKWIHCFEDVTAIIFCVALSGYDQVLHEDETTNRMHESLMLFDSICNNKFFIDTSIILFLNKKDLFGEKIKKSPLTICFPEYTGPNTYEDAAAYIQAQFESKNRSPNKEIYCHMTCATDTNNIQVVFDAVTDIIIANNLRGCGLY

| Compound | response (percent of control binding) |
| --- | --- |
| O=C(Cc1c[nH]c2ccccc12)OCCOC(=O)Cc1c[nH]c2ccccc12 | 101% |
| O=C(O)/C=C/c1ccc(OCCCF)cc1 | 98% |
| O=C(Oc1ccccc1C(=S)N1CCCCC1)c1cc([N+](=O)[O-])cc([N+](=O)[O-])c1 | 95.2% |
| O=C1C2N=NN(CC(=O)N3N=C(c4cccc5ccccc45)CC3c3ccccc3)C2C(=O)N1c1ccccc1 (stereo not given) | 90.3% |
| CC(C)(O)C#Cc1ccc(C(=O)N2CCC(C(N)=O)(N3CCCCC3)CC2)cc1 | 100% |
| CCOC(=O)N1CCN(C(=O)COc2ccc(Cl)cc2C)CC1 | 101% |
| Cc1ccc(S(=O)(=O)CC(=O)Nc2c(C)n(C)n(-c3ccccc3)c2=O)cc1 | 97.4% |
| CN(C)S(=O)(=O)c1cccc(-c2nn(-c3ccccc3)cc2/C=C2\SC(=S)N(CC(=O)O)C2=O)c1 | 99.8% |
| Cc1cccc(C(=O)NNC(=O)c2cccc([N+](=O)[O-])c2)c1 | 101% |
| C=CCn1c(Cn2nnc3ccccc32)nnc1SCC(=O)N/N=C/c1cc(Br)cc(OC)c1O | 5.17% (active) |
| Cc1ccccc1/[N+]([O-])=C/c1ccncc1 | 100% |
| Clc1ccc(Nc2ncnc3c2nnn3Cc2ccccc2)cc1 | 99.3% |
| COc1ccc(CC(=O)N[C@@H](CCSC)c2nc3ccccc3[nH]2)cc1 | 106% |
| O=C(Cc1ccccc1)NCC1OCCc2ccccc21 (stereo not given) | 100% |
| CONC(=O)c1cc(OCC(F)(F)F)ccc1OCC(F)(F)F | 103% |
| O=C(c1ccccc1)C(Cn1cncn1)C(Sc1ccccc1)c1ccccc1 (stereo not given) | 92.9% |
| COc1ccc(-c2onc(C)c2-c2ccc3c(c2)OCCO3)c(O)c1 | 101% |
| CCOC(=O)C1C(c2ccc(Cl)cc2)NC(=S)NC1(O)C(F)(F)F (stereo not given) | 102% |
| COc1ccc(/C(O)=C2\C(=O)C(=O)N(Cc3ccco3)C2c2ccc(OC)cc2OC)cc1 (stereo not given) | 98.3% |
| CCSc1nc(C)c(CCOc2cccc(C)c2)c(=O)[nH]1 | 101% |
| CCOC(=O)C1CCCN(C(=O)/C=C/c2ccc(OC)cc2)C1 (stereo not given) | 100% |
| Cc1ccc(NC(=O)CNCc2ccccn2)cc1S(=O)(=O)N(C)C | 97.7% |
| CC(C)Cc1nc(Nc2ccc(S(=O)(=O)N3CCCC3)cc2)c2nnn(Cc3ccccc3)c2n1 | 141% [activator] (active) |
| Cc1ccc(S(=O)(=O)N2CCC(C(=O)N[C@@H](C)C(=O)NCc3ccco3)CC2)cc1 | 103% |
| CCOC(=O)NNc1cc(C(F)(F)F)ccn1 | 133% |

| Compound | response (percent of control binding) |
| --- | --- |
| Oc1ccc(-c2onc3ccc(Cl)cc23)cc1 | 144% [activator] (active) |
| O=C1CCC/C(=N\NC(=O)NC2CCCCC2)C1 | 100% |
| CC1(C)C2CC=C(/C=N/NC(=O)c3ccc(Cl)cc3)C1C2 (stereo not given) | 105% |
| COC(=O)C1=C(C)N(c2ccc(C)cc2)/C(=C/c2ccc(O)cc2)C1=O | 99.9% |
| CCCn1nnnc1NC(=O)COc1ccc(Cl)cc1C | 11.9% (active) |
| CC(=O)Nc1nc(N(C)C)nc(N(C)C)n1 | 25.1% (active) |
| Cc1cc(C)cc(N(CC(=O)Nc2c(C)n(C)n(-c3ccccc3)c2=O)S(C)(=O)=O)c1 | 1.54% (active) |
| COc1cccc2c(N/N=C/c3ccco3)cc(C)nc12 | 96.9% |
| CCC(=O)Nc1nc(OC)cc(OC)n1 | 100% |
| C=CCNC(=O)COC(=O)c1ccccc1C(=O)N(C)C1CCCCC1 | 103% |
| Cn1c(=NC(=O)C2CC2)sc2cc(F)cc(F)c21 | 96.6% |
| O=C(CSc1nc2ccc(Nc3nc(N4CCOCC4)nc(N4CCOCC4)n3)cc2s1)NCc1ccco1 | 98.3% |
| NC(=O)CSc1c[nH]c2ccccc12 | 27.5% (active) |
| COc1ccc(OC)c(-n2c(-c3ccn[nH]3)n[nH]c2=S)c1 | 98.6% |
| COc1ccc(C(=O)NNc2cc(C)nc(NNC(=O)c3ccc(OC)cc3)n2)cc1 | 54% (active) |
| O=C(NNc1c2ccccc2nc2ccccc12)c1cc2ccccc2cc1O | 98.1% |
| Cc1onc(-c2ccc(Cl)cc2)c1-c1ccnn1S(=O)(=O)c1ccc(Cl)cc1 | 98.9% |
| Cc1cccc(C)c1OCC(O)CN1CCCCC1 (stereo not given) | 99.3% |
| NC(=O)C1(N2CCCCC2)CCN(C2CC(=O)N(Cc3ccc(N4CCCC4=O)cc3)C2=O)CC1 (stereo not given) | 97.6% |
| COc1ccc(S(=O)(=O)N2CCCCCC2)cc1C(=O)OCC(=O)Nc1cc(C)on1 | 100% |
| S=C1NC(c2ccccc2)=NCN1c1ccc(Br)cc1 | 106% |
| OC(c1ccccc1)c1nccn1Cc1ccccc1 (stereo not given) | 97.5% |
| Cn1c(=NC(=O)c2ccco2)sc2cccc(F)c21 | 103% |
| CCOc1ccccc1NC(=O)CCN1CCN(S(=O)(=O)c2ccc(OC)cc2)CC1 | 99.6% |
| O=C(CSc1nnc(-c2cccs2)n1Cc1ccccc1)N1CCc2ccccc2C1 | 97% |
